Measured values from ChEMBL document CHEMBL3433997, “St. Jude Leishmania screening dataset” (2016).

Tests used:
Type in all cases: functional
[1] = target: Solute carrier family 2, facilitated glucose transporter member 1 (Homo sapiens) (UniProt P11166); assay: ST_JUDE_LEISH: Cytotoxicity at 2uM final concentration against transgenic Leishmania Mexicana promastigotes LmGLUT1 that are glucose transport deficient and complemented with the human glucose transporter GLUT1. Activity is measured by DNA content using SYBR green in vitro
[2] = target: Hexose transporter 1 (Plasmodium falciparum) (UniProt O97467); assay: ST_JUDE_LEISH: Cytotoxicity at 2uM final concentration against transgenic Leishmania Mexicana promastigotes LmPfHT that are glucose transport deficient and complemented with the Plasmodium falciparum hexose transporter. Activity is measured by DNA content using SYBR green in vitro
[3] = target: Glucose transporter (Leishmania mexicana) (UniProt O61059); assay: ST_JUDE_LEISH: Cytotoxicity at 2uM final concentration against transgenic Leishmania Mexicana promastigotes LmGT2 that are glucose transport deficient and complemented with the L. Mexicana glucose transporter 2. Activity is measured by DNA content using SYBR green in vitro

Solute carrier family 2, facilitated glucose transporter member 1 (Homo sapiens), sequence (P11166 whole entry): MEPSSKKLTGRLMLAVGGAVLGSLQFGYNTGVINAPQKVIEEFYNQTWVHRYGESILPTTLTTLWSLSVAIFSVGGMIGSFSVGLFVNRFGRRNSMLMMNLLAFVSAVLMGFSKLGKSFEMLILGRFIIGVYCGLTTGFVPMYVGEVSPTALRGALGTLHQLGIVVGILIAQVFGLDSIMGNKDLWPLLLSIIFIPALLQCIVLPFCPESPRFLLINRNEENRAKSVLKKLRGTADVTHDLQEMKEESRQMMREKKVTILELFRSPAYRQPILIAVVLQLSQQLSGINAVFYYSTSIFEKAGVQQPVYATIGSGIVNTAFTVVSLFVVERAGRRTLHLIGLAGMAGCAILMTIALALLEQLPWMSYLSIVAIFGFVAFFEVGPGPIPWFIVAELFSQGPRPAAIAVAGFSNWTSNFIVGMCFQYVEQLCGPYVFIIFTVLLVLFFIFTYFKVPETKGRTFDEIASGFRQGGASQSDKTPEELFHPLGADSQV

Cn1nc(-c2cccc(CN[C@@H]3CCc4ccc(O)cc43)c2)c2cnc(NCCCN3CCCC3)nc21
inhibition [1]: 11.2% | inhibition [2]: 4.83% | inhibition [3]: 4.3%

COc1ccc(Nc2nc(NCc3ccco3)c3ccccc3n2)cc1
inhibition [1]: 25.5% | inhibition [2]: 20% | inhibition [3]: 12.1%

c1ccc2c(C3CCN(CCCCOc4ccc5c(c4)CCN(CC4CC4)CC5)CC3)c[nH]c2c1
inhibition [1]: 70.5% | inhibition [2]: 43.6% | inhibition [3]: 6.07%

O=C(Nc1ccc(-n2ccc(C(F)(F)F)n2)cc1)c1cccs1
inhibition [1]: 0.18% | inhibition [2]: 0.85% | inhibition [3]: 0.42%

CC(CC1CCCCC1)NCc1ccccc1OCCC(=O)N1CCCC1C(N)=O (stereo unspecified)
inhibition [1]: 3.79% | inhibition [2]: 3.8% | inhibition [3]: 0.2%

CC(C)N1CCN(C(CN2CCN(CCCOc3cccc(-c4ccccc4)c3)CC2)c2ccc(F)cc2)CC1 (stereo unspecified)
inhibition [1]: 0.87% | inhibition [2]: 2.77% | inhibition [3]: 0.81%

Cc1noc(C)c1-c1cccc(CNCc2cccc(-c3ccc(-c4nc5cc(C(F)(F)F)ccc5[nH]4)s3)c2)c1
inhibition [1]: 0.65% | inhibition [2]: 7.93% | inhibition [3]: 5.87%

Oc1ccc(-c2nc(-c3ccc4oc5ccc(-c6[nH]c(-c7ccc(O)cc7)nc6-c6ccccc6)cc5c4c3)c(-c3ccccc3)[nH]2)cc1
inhibition [1]: -2.06% | inhibition [2]: -1.28% | inhibition [3]: -0.47%

COc1ccc(NC(=O)CSc2nc(-c3ccccc3Cl)ns2)cc1
inhibition [1]: 1.15% | inhibition [2]: -1.47% | inhibition [3]: -2.13%

CC(C)(C)C(=O)N1CCN(c2ccc([N+](=O)[O-])c(NC3CC3)c2)CC1
inhibition [1]: 2.03% | inhibition [2]: 2.58% | inhibition [3]: 2.27%

CN1CCC(N2CCN(Cc3cccc(-c4ccc(-c5nc6ccccc6[nH]5)cc4)c3)CC2)CC1
inhibition [1]: 2.84% | inhibition [2]: 1.99% | inhibition [3]: 0.07%

COc1ccc2nccc(CCC3(O)CCC(NCc4cc5c(cc4F)SCC(=O)N5)CC3)c2c1 (stereo unspecified)
inhibition [1]: 0.25% | inhibition [2]: 2.45% | inhibition [3]: -2.7%
